An excerpt weighted towards active compounds, which were near 3.3% of everything screened.
RE007 growth inh – less growth of the S. pombe RE007 Vpr strain; S. pombe RE007 Vpr strain, BacTiter-Glo ATP luminescence, 24 h; Potency, µM (series often up to 92.2 µM), for the others: at the highest dose activity change, negative = less growth, hits mostly inhibitors; 360,000 compounds, 0.21% hits; AID 651644; active = well fitted falling curve with a large enough effect; inconclusive = small, poorly fitted or top-dose-only effect; inactive = no such curve, though single readings can be large or run the other way; also: % is scaled to controls: 0 for no effect and ±100 for the full control effect; nearly all actives have a fitted effect of over 50% in size
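Fission yeast strain RE007, carrying one chromosomally integrated HIV-1 vpr copy, was seeded at OD 0.01 in PMG+AL medium with 23 nL pinned compound. After 24 h at 30 °C and 99% humidity, viability was read by BacTiter-Glo luminescence.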
SARS PLpro yeast – blocks SARS-CoV papain-like protease in a yeast assay. 330,000 compounds, 0.19% hits. Potency, µM (doses to about 32.9 µM), without a hit: at the highest dose activity, positive = growth rescue, hits mostly activators. S. cerevisiae expressing SARS-CoV PLpro, growth rescue; calls by dose curve; also: 0% is about no effect; nearly all actives have a fitted effect of over 55% in size
AmpC no deterg – inhibitors of E. coli AmpC beta-lactamase without detergent | Potency, µM (doses to about 57.1 µM), without a hit: top-dose activity change, negative = inhibition, actives largely listed as inhibitors | 330,000 compounds, 0.52% hits | P00811 | AID 485341 | AmpC nitrocefin hydrolysis, absorbance 480 nm, 0.0001% Triton;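 also: plate controls were no compound for no effect and no enzyme for full effect; nearly all actives have a fitted effect of over 20% in size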
Target sequence (P00811 whole entry, looked up): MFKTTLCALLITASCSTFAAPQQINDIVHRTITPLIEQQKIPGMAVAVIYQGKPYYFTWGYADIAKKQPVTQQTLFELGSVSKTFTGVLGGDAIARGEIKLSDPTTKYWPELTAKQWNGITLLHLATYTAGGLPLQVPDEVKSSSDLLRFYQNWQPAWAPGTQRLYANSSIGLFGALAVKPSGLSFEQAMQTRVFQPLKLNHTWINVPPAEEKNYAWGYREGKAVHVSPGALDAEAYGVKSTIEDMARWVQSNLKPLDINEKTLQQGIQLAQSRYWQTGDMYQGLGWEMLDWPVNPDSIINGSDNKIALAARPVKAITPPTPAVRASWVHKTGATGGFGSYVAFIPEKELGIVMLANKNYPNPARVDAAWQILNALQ
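AmpC (5.3 nM in the dispensed reagent) in 20 mM phosphate pH 7.0 with 0.01% (detergent screen) or 0.0001% Triton X-100 was preincubated with compounds for 15 min at room temperature. Nitrocefin was then added from an 800 uM solution, and hydrolysis was followed at 480 nm.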
AmpC inh detg – AmpC beta-lactamase inhibition with detergent present; 370,000 compounds, 0.041% hits; AmpC hydrolysis of nitrocefin, absorbance 480 nm, 0.01% Triton; P00811; Potency, µM (doses to about 114 µM), for the others: at the highest dose activity change, negative = inhibition, actives largely listed as inhibitors; AID 485294;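 also: 0% = no-compound wells and -100% = no-enzyme wells; nearly all actives have a fitted effect of over 25% in size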
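20 mM phosphate pH 7.0 + 0.01% (detergent screen) or 0.0001% Triton X-100; 5.3 nM AmpC reagent; cpd preinc 15 min RT; nitrocefin (800 uM stock) to start; A480 q20 s × 4 min; Activity was normalised to no-enzyme and no-compound control wells.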
Tb PYK inh – inhibitors of Trypanosoma brucei pyruvate kinase; Potency, µM (titrated, usually from 76.8 µM), for inactives: top-dose activity, negative = inhibition, most hits filed as inhibitors; Q57TT1; TbPYK enzyme, Kinase-Glo Plus ATP luminescence, 45 min; 410,000 compounds, 0.12% hits; also: % is scaled to controls: 0 for no effect and ±100 for the full control effect; nearly all actives have a fitted effect of over 50% in size
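Luminescent Kinase-Glo Plus end-point after 45 min room-temperature reaction of T. brucei pyruvate kinase started with 130 uM ADP (final). Buffer TEA 50 mM pH 7.2 with KCl, MgCl2, BSA, Tween-20; titration-based qHTS with fitted concentration-effect curves.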
Sm TGR inh – inhibitors of Schistosoma mansoni thioredoxin glutathione reductase; purified TGR, DTNB reduction, TNB absorbance 405 nm; Potency, µM (top dose mostly 114 µM), without a hit: at the top dose activity change, negative = inhibition, most hits filed as inhibitors; 360,000 compounds, 3% hits; AID 485364; also: % is scaled to controls: 0 for no effect and ±100 for the full control effect; nearly all actives have a fitted effect of over 60% in size
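First, TGR (20 nM dispensed) and NADPH were mixed with compound. Second, a 15 min room-temperature incubation followed. Third, further NADPH and then DTNB were added to start the reaction. Finally, TNB absorbance was monitored kinetically.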
* hit, by the source's call; ? = inconclusive; . = no result given. Unless noted, calls follow the shape of the dose curve; as a rule, active = well fitted curve in the direction sought with a large enough effect; inconclusive = small, poorly fitted or top-dose-only effect, or another doubt; inactive = no such curve, though single readings can be large; an effect the other way counts as inactive or inconclusive. Potency is read from the fitted curve at half-maximal effect.

SMILES	RE007 growth inh	SARS PLpro yeast	AmpC no deterg	AmpC inh detg	Tb PYK inh	Sm TGR inh
CCn1c(-c2ccc(S(=O)(=O)N3CCOCC3)cc2)csc1=Nc1ccc(C)c(Cl)c1	.	6%	-19%	-6%	3%	-4%
CN1C2CCC1/C(=C/c1cccn1C)C(=O)/C2=C\c1cccn1C	-17%	5%	17%	8%	-1%	35µM*
O=c1[nH]c2ccc(NCc3ccc(-c4ccc(F)cc4)o3)cc2[nH]1	.	.	.	20%	-4%	-3%
CCCCCCC#Cc1cncc(C(=O)NNC(=O)Nc2cc(Cl)cc(Cl)c2)c1	-14%	1%	16µM*	5%	-12%	18%
NS(=O)(=O)c1ccc(NC(=O)N2c3ccccc3Sc3ccccc32)cc1	-13%	-14%	35µM*	-11%	0%	-7%
CCCS(=O)(=O)c1nnnn1-c1cccc(OC)c1	-29%	-27%	-12%	?	3%	5.6µM*
Cc1cc(C(=O)CS(=O)(=O)c2ccc(Cl)cc2)cc(C)c1O	1%	1%	-47%	5%	-9%	4.5µM*
O=C(/C=C/c1ccco1)N1CCN(S(=O)(=O)c2cccs2)CC1	-14%	0%	-9%	8%	-13%	3.5µM*
NS(=O)(=O)c1cccc(NC(=O)CCSc2ccc(Cl)cc2)c1	-3%	-1%	-23%	?	-6%	18µM*
O=C1NCCN(Cc2ccc(Cl)c(F)c2)C1CC(=O)N1CCCCO1 (stereo not given)	15%	0%	0%	-7%	3%	25µM*
O=C1c2ccccc2-c2c1cccc2C(=O)N1CCN(C(=O)c2ccco2)CC1	16%	4%	40%	?	?	20µM*
CN(C)S(=O)(=O)c1cccc(NC(=S)NCCCn2ccnc2)c1	1%	1%	-34%	-2%	3%	50µM*
COC(=O)c1sccc1NC(=O)Nc1ccc(Cl)c(Cl)c1	2%	-12%	0.16µM*	3%	-4%	5%
CCC1CCCCN1S(=O)(=O)c1ccc(C(=O)Nc2sc3c(c2C(N)=O)CCC3)cc1 (stereo not given)	.	.	.	-4%	-2%	35µM*
Cn1ccc(NC(=O)CCl)n1	3%	13%	-5%	9%	1%	14µM*
O=C(OCCN1CCCCC1)c1ccccc1Cl	1%	7%	-12%	?	-2%	2%
CCOc1ccccc1C1CC(c2cccs2)=NN1S(C)(=O)=O (stereo not given)	3%	0%	-2%	-1%	1%	4µM*
CCCc1cc(C(=O)Nc2ccccc2SC)no1	-20%	-25%	40µM*	6%	2%	9%
O=C(CCN1CCc2ccccc2CC1)c1ccc2c(c1)OCCO2	7.1µM*	-36%	-23%	-15%	?	0.35µM*
N=C(N)SCc1ncccc1O	17%	1%	-8%	-3%	-14%	11µM*
CCn1c(CSc2nc3ccccc3s2)n[nH]c1=S	-7%	?	-22%	-13%	?	4%
CS(=O)(=O)Nc1cccc(C2=NN(S(C)(=O)=O)C(c3ccc4c(c3)OCO4)C2)c1 (stereo not given)	7%	1%	40µM*	-4%	-9%	-3%
O=C(O)c1ccc([N+](=O)[O-])c(CS(=O)(=O)c2ccc(Cl)cc2)c1	-5%	2%	-24%	-11%	3%	-14%
Cc1ccccc1-c1nc2c(c(SCc3cccc(Cl)c3)n1)Cc1c(CO)cnc(C)c1O2	.	.	.	-2%	2%	-3%
CC(C)=CCC/C(C)=C\CC/C(C)=C\CC/C(C)=C\CC1=C(C)C(=O)c2ccccc2C1=O	.	.	.	.	0%	.
SMILES	RE007 growth inh	SARS PLpro yeast	AmpC no deterg	AmpC inh detg	Tb PYK inh	Sm TGR inh
COC(=O)c1ccccc1NC(=S)NC(=O)C1CCCCC1	-15%	-23%	-27%	-9%	-5%	?
Cc1ccc(S(=O)(=O)C(CNS(=O)(=O)c2ccc(F)c(C)c2)c2cccs2)cc1 (stereo not given)	.	.	.	0%	-9%	0.63µM*
COc1ccc([N+](=O)[O-])cc1NC(=S)Nc1ccccc1	-4%	-3%	-22%	4%	-1%	28µM*
CCC(C)[C@H](NC(=O)[C@@H]1CSC2c3ccccc3C(=O)N21)C(=O)NCc1ccco1 (stereo not given in full)	1%	-4%	-6%	-5%	-12%	45µM*
Cc1c(CNCCc2ccc(Cl)cc2)c(C(=O)O)c(C)n1-c1ccccc1	-13%	0%	50%	3%	-8%	11µM*
O=S(=O)(c1ccccc1)c1nc(-c2cccs2)oc1NCCCn1ccnc1	6%	8%	-16%	?	-19%	?
COc1ccc(/C=C/C(=O)NC(=S)NNC(=O)Cc2cccs2)cc1OC	8%	0%	-8%	-5%	-1%	-22%
Cc1cc(C(=O)OCC(=O)N2c3ccccc3CC2C)c(C)o1 (stereo not given)	-1%	-1%	?	5%	4%	25µM*
CN(CCCC1CCCC1)C(=O)CC1C(=O)NCCN1Cc1cccc(F)c1F (stereo not given)	-5%	-6%	167%	-6%	2%	28µM*
CC1=CC(C)(C)Nc2ccc(Cc3ccc4c(c3)C(C)=CC(C)(C)N4)cc21	-5%	-3%	-29%	13%	-8%	4µM*
Cc1ccc(C)c(N2CCN(C(c3ccc(F)cc3)c3nnc(-c4ccccc4)o3)CC2)c1 (stereo not given)	.	.	.	-4%	-5%	0%
CCOCCCNC(=O)CS(=O)(=O)Cc1nc(-c2cccc(OC)c2)oc1C	-2%	4%	38%	-7%	1%	45µM*
CN(C)S(=O)(=O)c1ccc(C(=O)Nc2nnc(-c3ccc4c(c3)CCCC4)o2)cc1	4%	0%	2.8µM*	?	2%	-2%
COc1ccc(NC2=C(c3ccc(C(F)(F)F)cc3)C(=O)c3ccccc32)cc1	.	.	.	12%	0%	11%
CCOc1ccc(NS(=O)(=O)c2ccc(NS(=O)(=O)c3cccs3)cc2)cc1	15%	0%	-42%	-1%	6%	2%
COc1ccc2c(c1)c1ncn(Cc3ccco3)c(=O)c1n2C	1%	2%	210%	-10%	1%	40µM*
COc1ccc(-c2csc(NC(=O)CCS(=O)(=O)c3ccccc3)n2)c(OC)c1	3%	2%	-37%	0%	7%	14µM*
O=C(COC(=O)c1ccco1)NCc1ccc2c(c1)OCO2	2%	-2%	-2%	6%	14%	4%
